Source: PubChem (several laboratories)
Kir21 inh – Kir2.1 (mouse) channel inhibition | P35561 | HEK293-Kir2.1, FluxOR thallium flux fluorescence; hits give low values | B-score at 10 µM | 310,000 compounds, 0.85% hits | AID 1672;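 active means fluorescence ratio B-score at or below minus 3 SD of library scores, with starting-brightness B-score within 2 SD, cut at about -4.2 in these data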;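 further: channel flux triggered by added potassium and thallium sulfate stimulus; B-score of peak minus minimum fluorescence over baseline after thallium stimulus; more negative B-score means stronger Kir2.1 block with less thallium influx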
TAG inh – reduces triacylglycerol accumulation in H9c2 cells. inhibition, % at 12.5 µM. 230,000 compounds, 0.66% hits. Nile Red lipid (TAG) fluorescence; cells loaded with 200 µM oleic acid. AID 651582;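 active means pattern-corrected inhibition of lipid staining of at least 50% with the nuclear-stain viability signal not falling by more than 50%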;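 further: 0% = DMSO wells and 100% = triacsin C control wells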
CHT block – human CHT choline transport inhibition. Q9GZV3. CHT-expressing cells, membrane potential dye, choline response; hits give low values. B-score at 10 µM. 310,000 compounds, 0.86% hits;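 active means B-score over 3 SD under the library average, and starting fluorescence ratio not unusually high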;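 further: choline stimulus applied at its EC90 after an EC20 pre-addition; B-score computed on integrated fluorescence ratio after choline addition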
Target sequence (Q9GZV3 whole entry, looked up): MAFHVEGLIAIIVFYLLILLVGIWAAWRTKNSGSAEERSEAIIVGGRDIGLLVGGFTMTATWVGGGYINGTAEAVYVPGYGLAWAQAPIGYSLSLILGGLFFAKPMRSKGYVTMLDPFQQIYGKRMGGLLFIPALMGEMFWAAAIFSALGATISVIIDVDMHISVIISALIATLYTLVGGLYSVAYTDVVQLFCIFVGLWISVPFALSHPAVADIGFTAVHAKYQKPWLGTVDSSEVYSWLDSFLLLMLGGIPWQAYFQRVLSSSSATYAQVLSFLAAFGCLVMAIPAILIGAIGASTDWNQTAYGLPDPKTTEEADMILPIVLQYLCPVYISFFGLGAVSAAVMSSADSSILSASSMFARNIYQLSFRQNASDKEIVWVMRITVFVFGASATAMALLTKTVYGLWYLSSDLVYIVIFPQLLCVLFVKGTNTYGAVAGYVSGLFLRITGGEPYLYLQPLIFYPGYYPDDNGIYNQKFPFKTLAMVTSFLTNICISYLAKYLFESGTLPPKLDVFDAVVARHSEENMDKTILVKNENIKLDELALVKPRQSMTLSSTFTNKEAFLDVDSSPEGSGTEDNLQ
CHT allo act – allosteric activators of human choline transporter CHT | CHT-expressing cells, membrane potential dye, choline EC20; hits give high values; LV-AA mutant CHT in HEK293 cells | AID 488977 | Q9GZV3 | 310,000 compounds, 0.49% hits | B-score at 10 µM;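 active means initial fluorescence not abnormally high and integrated response B-score, plate-corrected, over 3 SD above library mean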
CHT act confirm – confirmation of human choline transporter (CHT) activators; shares compounds with CHT allo act; CHT-expressing cells, membrane potential dye fluorescence (FDSS); % of choline EC20–EC90 response window; HEK293 expressing CHT LV-AA mutant; choline added at its EC20; activation, % at 10 µM; 2,500 compounds, 91% hits; AID 504833;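 active means primary screen active, with duplicate mean activation above negative control mean plus 3 SD, cut at about 11% in these data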
HEK293 MP dye – CHT activator counter-screen hit in parental HEK293 cells; shares compounds with CHT allo act; membrane potential dye fluorescence (FDSS); measured after EC20 choline addition; ratio readout change at 10 µM, hits read low; 2,500 compounds, 62% hits; AID 623908;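 active means duplicate-averaged ratio beyond 3 SD from buffer wells, up or down, though filed actives are nearly all decreases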
* marks the source's active call; other numbers are inactive results; i = inactive; / = no result shown; ! = a repeat was not active. Rows were chosen to be rich in hits. Some 2% of all compounds tested hit in one or more screens of this group.

SMILES	Kir21 inh	TAG inh	CHT block	CHT allo act	CHT act confirm	HEK293 MP dye
COc1ccc(/C=C/C(=O)O)cc1S(=O)(=O)NCC1CCCO1 (configuration not stated)	-0.61	-2	i	i	/	/
Cc1cccn2c1nc(=S)n2C(=O)c1ccco1	-0.79	11	i	i	27*	-21*
CCCCCCSc1ccc(-c2nc3ccc(Cl)cn3c2NC2CCCCC2)cc1	/	13	/	/	/	/
O=C(NCC(c1ccco1)N1CCCC1)c1ccccc1Sc1ccc(C(F)(F)F)cc1[N+](=O)[O-] (configuration not stated)	-0.16	8	i	i	26*	i
CCCCc1ccc(NC(=O)CSc2nnc(C)c(=O)n2N)cc1	1.4	45	i	i	/	/
COc1ccc(/C=C/C(=O)NC(C)CCc2ccccc2)cc1 (configuration not stated)	0.9	/	i	i	35*	i
CCOc1cc(N2CCOCC2)c(OCC)cc1NC(=O)COC(=O)c1cc2ccccc2cc1O	1.1	/	i	7.5*	17*	i
Cn1c(=O)[nH]c(=O)c2c1nc(SCCN1CCCCC1)n2CCCc1ccccc1	/	19	i	i	53*	-54*
Cc1ccc2oc(=O)cc(CN3CCC(C)CC3)c2c1	-0.02	18	i	i	/	/
CCN(CC)CCCC(C)n1c(C)cc(C(=O)NS(=O)(=O)c2ccc(C)cc2)c1C (configuration not stated)	/	6	/	/	/	/
C/C=C/c1ccc(OCC(O)CNCC(c2ccc(OC)cc2)N(C)C)c(OC)c1 (configuration not stated)	0.55	/	i	i	/	/
c1cc(-c2nnc(-c3ccncc3)o2)ccn1	0.08	-37	i	8.7*	77*	-59*
COc1ccc(C(O)c2nccc3cc(OC)c(OC)cc23)cc1OC (configuration not stated)	-0.38	-5	i	9.2*	59*	-74*
COc1cccc(C(=O)C2CCCN(Cc3cccn3-c3ccccn3)C2)c1 (configuration not stated)	-1.8	3	i	9.7*	46*	-26*
Cc1cc(C)n2nc(-c3cccnc3)nc2n1	-0.07	16	i	i	48*	-51*
Cc1cc(C)n2nc(C(=O)Nc3ccc(S(=O)(=O)N(C)C)cc3)nc2n1	0.12	7	i	8.2*	60*	-56*
CC(OC(=O)C1CCCC1)C(=O)Nc1ccc(S(N)(=O)=O)cc1 (configuration not stated)	0.53	22	i	i	/	/
Nc1cnnc(N/N=C\c2ccccc2)c1Cl	0.53	3	i	6.4*	57*	-54*
Cn1c(N/N=C/c2c[nH]c3ccccc23)nc2ccccc21	-5.2*	19	i	i	33*	-59*
COc1ccc(CNc2nc3ccccc3n2CCN2CCCCC2)c(OC)c1	-3.7	/	i	i	/	/
CCCc1nc2oc3c(Cl)ncnc3c2c2c1CCCC2	-0.08	2	i	i	/	/
O=C(CCCc1ccccc1)Nc1cccc([N+](=O)[O-])c1	0.87	-26	i	i	/	/
CN(C)c1cccc2c(C=C(C#N)C#N)ccc(N(C)C)c12	0.01	/	i	11*	57*	-73*
CC(Sc1nc2cc([N+](=O)[O-])ccc2n1-c1cccc(C(F)(F)F)c1)C(=O)NC(N)=O (configuration not stated)	0.44	/	i	i	/	/
COc1cccc(CC(=O)Nc2nc3c(s2)C(=O)CC(C)(C)C3)c1	0.34	-20	i	i	/	/
SMILES	Kir21 inh	TAG inh	CHT block	CHT allo act	CHT act confirm	HEK293 MP dye
Cc1ccc(NS(=O)(=O)c2cccc(C(=O)NCCCN3CCCC3=O)c2)cc1	-1.2	4	i	i	/	/
NNC(=O)CSc1cccc2cccnc12	-0.86	/	i	i	/	/
CN1Cc2c(N3CCOCC3)nc3sc(C#N)c(N)c3c2CC1(C)C	0.25	21	i	i	50*	-55*
Cc1cc(N2CCOCC2)c2c(N)c(Br)cc(C)c2n1	0.23	-5	i	9.8*	45*	-66*
O=C(c1cccc(C(F)(F)F)c1)C1CCCN(Cc2cccn2-c2ncccn2)C1 (configuration not stated)	-1.1	9	i	9.2*	25*	i
O=C(NCc1cccc(C(F)(F)F)c1)C1CC(c2ccc(C(F)(F)F)cc2)=NO1 (configuration not stated)	-0.11	-13	i	i	/	/
Cc1ccc(-n2c(SCCN)nnc2-c2cccc(C)c2)cc1	-0.48	6	i	i	17*	i
CSc1cccc(NC(=O)CN(C2CCCCC2)S(C)(=O)=O)c1	-1.5	-7	i	8.9*	42*	i
CC1CCCCN1CCNC(=O)Cn1nc(-c2ccccc2)ccc1=O (configuration not stated)	0.24	/	i	i	/	/
Cc1cccn2c(=O)c3cc(C(=O)NCc4ccco4)c(=N)n(CCc4ccccc4)c3nc12	/	42	i	i	22*	-31*
COc1ccc(CN2C(=O)[C@@H]3C(c4ccccc4Cl)=NO[C@@H]3C2=O)cc1	1.5	26	i	i	17*	i
Brc1cc2c(cc1Br)OCCOCCOCCOCCO2	0.74	-1	i	i	/	/
O=S(=O)(O)c1cccc(N=Nc2c(O)ccc3ccccc23)c1	-0.53	-3	i	i	33*	-39*
OC(COc1ccccc1)CN1CCCC1 (configuration not stated)	-1.9	-5	i	i	/	/
CC1(C)Cc2c(sc(NC(=O)C(C)(C)C)c2C#N)C(C)(C)N1	-0.05	-4	i	i	/	/
O=C(O)c1ccc(C(=O)c2ccc3c(c2)C(=O)N(CC2CCCO2)C3=O)cc1 (configuration not stated)	-0.16	/	i	i	/	/
CCOC(=O)c1c(C)nc2ccccc2c1-c1ccccc1	-5.9*	/	i	i	16*	i
COc1ccc(C(=O)C[n+]2ccccc2/C=N/O)cc1	-2.5	-2	i	i	19*	-25*
Cc1c(Cc2ccccc2)c(=O)oc2cc(OCC(=O)NCc3ccccn3)ccc12	-0.36	/	i	i	/	/
CSc1nc(NCCCO)c2c3c(sc2n1)CN(C)CC3	-1.3	3	i	i	41*	-47*
CCN1CCc2c(sc(NC(=O)c3ccc(S(=O)(=O)N4CCOCC4)cc3)c2C(N)=O)C1	0.27	2	i	7.8*	38*	-41*
COc1ccc(-c2csc(C(C)(O)c3cccc(F)c3)n2)cn1 (configuration not stated)	/	7	/	/	/	/
CCCCCn1c(CN2CCN(C)CC2)nc2c1c(=O)n(C)c(=O)n2C	0.35	-5	i	i	46*	-36*
Cc1cc(C)n2nc(C(=O)Nc3ccc4c(c3)OCO4)nc2n1	0.42	16	i	7.6*	30*	-35*
Cc1c(CCOC(=O)CC23CC4CC(CC(C4)C2)C3)sc[n+]1CC(=O)c1ccc(Br)cc1	-1.8	-4	i	i	28*	-25*
CC(OC(=O)CN1C(=O)NC2(CCCCC2C)C1=O)c1ccccc1 (configuration not stated)	/	5	/	/	/	/
CCCCOC(=S)NC(=O)c1sc2ccccc2c1Cl	0.56	/	i	i	/	/
COc1ccccc1N1CCN(Cc2nc(-c3ccc(F)cc3)oc2C)CC1	-0.83	5	i	i	/	/
